Assay results reported in PubChem BioAssay (Tox21).
“And” between values parts separate entries of the source, which are not always exact repeats. Equal values may be shown once. Inconclusive results are not listed. A structure can be active in one record and inactive in another. The source made the active and inactive calls. Unless noted, calls come from the whole dose curve; as a rule, active = well fitted curve in the direction sought with a large enough effect in the repeat runs; inconclusive = weak or mixed curves; inactive = no such curve, though single readings can be large; an effect the other way counts as inactive or inconclusive.

Tests used:
[1] = qHTS assay to identify aromatase inhibitors - cell viability counter screen (AID 743084);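 note: cells stimulated with testosterone during compound exposure; nearly all actives have a fitted effect of over 55% in size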; note: potency is the fitted concentration of half-maximal effect
[2] = biological target: Aryl hydrocarbon receptor (Homo sapiens) (UniProt P35869); test: qHTS assay to identify small molecule that activate the aryl hydrocarbon receptor (AhR) signaling pathway (AID 743085); note: nearly all actives have a fitted effect of over 15% in size; note: potency is the fitted concentration of half-maximal effect;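 for activation: HG2L7.5c1 human HepG2 liver cells with stably integrated DRE-driven firefly reporter; series mostly up to about 70 µM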
Method in brief: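 AhR agonist activity is inferred from enhanced light output of a DRE-controlled firefly luciferase reporter in HepG2 cells, measured with ONE-Glo following 24 h treatment at 37C.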

[3] = qHTS assay to identify small molecule that activate the aryl hydrocarbon receptor (AhR) signaling pathway - cell viability counter screen (AID 743086);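 note: HepG2 liver cells carrying the AhR DRE luciferase reporter; series mostly up to about 70 µM; nearly all actives have a fitted effect of over 45% in size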
Method in brief: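 HepG2-AhR-luc (HG2L7.5c1) cells, 4000/well, were preincubated 5 h at 37C, exposed to compound in qHTS format for 24 hr at 37C, then given CellTiter-Fluor for 30 min; viability was read as fluorescence in the reporter wells.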

[4] = biological target: Peroxisome proliferator-activated receptor gamma (Homo sapiens) (UniProt P37231); test: qHTS assay to identify small molecule agonists of the peroxisome proliferator-activated receptor gamma (PPARg) signaling pathway (AID 743094; active = well fitted activation curve with a large enough effect in the signal ratio in the repeat runs, not every such curve was filed as active; the % refers to the signal ratio)
Method in brief: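 Agonist activity was taken from a beta-lactamase reporter (FRET substrate, 1 h at room temperature) in HEK293H cells carrying a PPARg UAS-bla construct. Compounds in DMSO were incubated 17 h at 37C after a 5 h cell pre-incubation.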

[5] = qHTS assay to identify small molecule antagonists of the peroxisome proliferator-activated receptor gamma (PPARg) signaling pathway - cell viability counter screen (AID 743194); note: nearly all actives have a fitted effect of over 55% in size
Method in brief: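 PPARg-UAS-bla HEK293H cells were plated, rested 5 h at 37 C, then treated with compounds plus rosiglitazone (50 nM final) for 17 h at 37 C; viability was then read by CellTiter-Glo luminescence after 30 min at room temperature.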

[6] = qHTS assay for small molecule agonists of the antioxidant response element (ARE) signaling pathway (AID 743202; active = well fitted activation curve with a large enough effect in the signal ratio in the repeat runs, not every such curve was filed as active; the % refers to the signal ratio)
Method in brief: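 Steps: seed ARE-bla HepG2 cells (2,000/well); incubate 5 h at 37 C; add compounds by pin tool; incubate 16 h at 37 C; add FRET substrate; read fluorescence after 2 h at RT.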

[7] = qHTS assay for small molecule agonists of the antioxidant response element (ARE) signaling pathway - cell viability counter screen (AID 743203; calls by dose curve; note: nearly all actives have a fitted effect of over 55% in size)
Method in brief: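 Viability counter screen: CellTiter-Glo luminescence, read after 30 min at room temperature, in ARE-bla HepG2 wells. Compound exposure lasted 16 h at 37C/5% CO2, following a 5 h pre-incubation of the cells after plating.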

[8] = qHTS assay for small molecule activators of the heat shock response signaling pathway - cell viability counter screen (AID 743209); note: nearly all actives have a fitted effect of over 50% in size
Method in brief: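 Cytotoxicity counter screen run in the same wells as the heat-shock bla reporter assay: HeLa HSE-bla cells, 5 h compound exposure at 37 C, viability read by CellTiter-Glo luminescence.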

[9] = qHTS assay for small molecule activators of the heat shock response signaling pathway (AID 743210; active = well fitted activation curve with a large enough effect in the signal ratio in the repeat runs, with a control signal flat, not every such curve was filed as active; the % refers to the signal ratio;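 note: HeLa cells with beta-lactamase reporter driven by heat shock elements; series mostly up to about 63 µM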)
Method in brief: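 Activation of heat shock element-controlled beta-lactamase expression is measured in HeLa cells by LiveBLAzer FRET fluorescence, with compound exposure lasting 5 h at 37 C and substrate loading 2.5 h at room temperature.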

[10] = qHTS assay to identify small molecule agonists of the peroxisome proliferator-activated receptor delta (PPARd) signaling pathway - cell viability counter screen (AID 743211); note: nearly all actives have a fitted effect of over 55% in size
Method in brief: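 qHTS cell viability: PPARd-bla HEK293H; 17 h cpd, 37C; CellTiter-Glo, luminescence at 30 min RT.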

[11] = qHTS assay to identify small molecule antagonists of the peroxisome proliferator-activated receptor delta (PPARd) signaling pathway - cell viability counter screen (AID 743213); note: nearly all actives have a fitted effect of over 50% in size
Method in brief: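 Viability counter-screen, qHTS format: PPARd-bla HEK293H, L165041 300 nM final, 17 h compound exposure at 37 C, CellTiter-Glo luminescence after 30 min RT.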

[12] = biological target: Peroxisome proliferator-activated receptor delta (Homo sapiens) (UniProt Q03181); test: qHTS assay to identify small molecule antagonists of the peroxisome proliferator-activated receptor delta (PPARd) signaling pathway (AID 743215; active = well fitted inhibition curve with a large enough effect in the signal ratio in the repeat runs, not every such curve was filed as active; the % refers to the signal ratio;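 note: cells stimulated with agonist L165041 at 300 nM final during compound exposure; series mostly up to about 62 µM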)
Method in brief: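 Agonist L165041 (300 nM final) added with compound to PPARd-bla HEK293H UAS-bla reporter cells; 17 h incubation at 37 C. Read-out: LiveBLAzer FRET substrate, 2 h at room temperature, fluorescence intensity.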

[13] = qHTS assay to identify small molecule agonists of the farnesoid-X-receptor (FXR) signaling pathway - cell viability counter screen (AID 743218); note: nearly all actives have a fitted effect of over 45% in size; note: potency is the fitted concentration of half-maximal effect
Method in brief: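 Viability counter screen in the same wells: CellTiter-Glo luminescence, 30 min room-temperature incubation, measured after the beta-lactamase read. Cells were GeneBLAzer FXR-UAS-bla HEK 293T, compound-treated 16 h at 37C.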

[14] = biological target: Bile acid receptor (Homo sapiens) (UniProt Q96RI1); test: qHTS assay to identify small molecule agonists of the farnesoid-X-receptor (FXR) signaling pathway (AID 743220; active = well fitted activation curve with a large enough effect in the signal ratio in the repeat runs, not every such curve was filed as active; the % refers to the signal ratio)
Method in brief: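 FXR-UAS-bla HEK 293T cells carrying a UAS-driven beta-lactamase reporter were plated for 5 h at 37C/5% CO2, then exposed to DMSO-dissolved Tox21 10K compounds for 16 h at 37C. A LiveBLAzer B/G FRET substrate was loaded for 2 h at room temperature before fluorescence reading.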

[15] = qHTS assay to identify small molecule antagonists of the farnesoid-X-receptor (FXR) signaling pathway - cell viability counter screen (AID 743221; active = well fitted cell-killing curve with a large enough effect in the repeat runs, not every such curve was filed as active; note: nearly all actives have a fitted effect of over 50% in size; note: potency is the fitted concentration of half-maximal effect)
Method in brief: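 After a 5 h settling period, FXR-bla HEK 293T cells receive compound and chenodeoxycholic acid (50 uM final) and incubate 16 h at 37 C; CellTiter-Glo luminescence, read after 30 min at room temperature, reports cell viability.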

[16] = biological target: Vitamin D3 receptor (Homo sapiens) (UniProt P11473); test: qHTS assay to identify small molecule agonists of the vitamin D receptor (VDR) signaling pathway (AID 743222; calls by dose curve)
Method in brief: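 Agonist mode, beta-lactamase reporter: fluorescence from LiveBLAzer B/G FRET substrate (2 h, room temperature) read after 16 h compound treatment at 37 C of VDR-bla cells, which were pre-incubated 4 h after seeding.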

[17] = biological target: Vitamin D3 receptor (Homo sapiens) (UniProt P11473); test: qHTS assay to identify small molecule antagonists of the vitamin D receptor (VDR) signaling pathway (AID 743223; active = well fitted inhibition curve with a large enough effect in the signal ratio in the repeat runs, not every such curve was filed as active; the % refers to the signal ratio)
Method in brief: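 Reporter line VDR-bla; stimulus 1alpha,25-(OH)2 vitamin D3, 3 nM final; compound co-addition, 16 h 37C/5% CO2; LiveBLAzer B/G substrate 2 h RT; fluorescence intensity.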

[18] = biological target: Peroxisome proliferator-activated receptor delta (Homo sapiens) (UniProt Q03181); test: qHTS assay to identify small molecule agonists of the peroxisome proliferator-activated receptor delta (PPARd) signaling pathway (AID 743212; calls by dose curve)
Method in brief: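 Cells expressing a UAS-driven beta-lactamase reporter (PPARd-bla HEK293H) were given test compounds after a 5 h settle and kept at 37 C. Reporter activity was then measured as FRET fluorescence using LiveBLAzer B/G substrate.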

[19] = biological target: Peroxisome proliferator-activated receptor gamma (Homo sapiens) (UniProt P37231); test: qHTS assay to identify small molecule antagonists of the peroxisome proliferator-activated receptor gamma (PPARg) signaling pathway (AID 743191; calls by dose curve; note: series mostly up to about 63 µM; nearly all actives have a fitted effect of over 30% in size)
Method in brief: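 GeneBLAzer PPARg UAS-bla HEK293H cells carrying a UAS-driven beta-lactamase reporter were plated at 3000 cells/well, preincubated 5 h at 37C, then given compound for 17 h at 37C; LiveBLAzer B/G FRET substrate was read after 1 h at room temperature.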

Measured: Potency

Aryl hydrocarbon receptor (Homo sapiens), sequence (P35869 whole entry, looked up): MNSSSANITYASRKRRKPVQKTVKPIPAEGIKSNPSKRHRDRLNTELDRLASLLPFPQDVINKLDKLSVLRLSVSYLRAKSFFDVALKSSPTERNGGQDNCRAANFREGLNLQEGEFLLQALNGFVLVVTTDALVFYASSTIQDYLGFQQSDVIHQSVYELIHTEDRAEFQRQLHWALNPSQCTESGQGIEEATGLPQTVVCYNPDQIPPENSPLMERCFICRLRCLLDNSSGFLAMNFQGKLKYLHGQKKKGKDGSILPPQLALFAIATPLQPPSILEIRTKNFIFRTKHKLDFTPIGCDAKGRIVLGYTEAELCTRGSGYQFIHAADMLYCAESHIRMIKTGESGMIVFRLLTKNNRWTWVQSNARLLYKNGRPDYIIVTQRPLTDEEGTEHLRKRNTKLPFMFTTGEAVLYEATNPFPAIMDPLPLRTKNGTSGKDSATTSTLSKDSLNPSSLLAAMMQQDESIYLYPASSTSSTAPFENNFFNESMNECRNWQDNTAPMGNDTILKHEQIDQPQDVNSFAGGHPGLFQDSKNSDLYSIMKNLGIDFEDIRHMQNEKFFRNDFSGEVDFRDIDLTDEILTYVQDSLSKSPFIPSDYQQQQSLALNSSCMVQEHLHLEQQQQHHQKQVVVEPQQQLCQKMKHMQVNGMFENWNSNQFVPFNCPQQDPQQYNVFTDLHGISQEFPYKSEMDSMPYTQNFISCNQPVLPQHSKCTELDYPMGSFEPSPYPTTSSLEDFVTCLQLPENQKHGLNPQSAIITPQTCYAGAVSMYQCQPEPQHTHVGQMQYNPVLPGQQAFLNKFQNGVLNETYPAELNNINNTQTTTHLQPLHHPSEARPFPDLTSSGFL
Peroxisome proliferator-activated receptor delta (Homo sapiens), sequence (Q03181 whole entry, looked up): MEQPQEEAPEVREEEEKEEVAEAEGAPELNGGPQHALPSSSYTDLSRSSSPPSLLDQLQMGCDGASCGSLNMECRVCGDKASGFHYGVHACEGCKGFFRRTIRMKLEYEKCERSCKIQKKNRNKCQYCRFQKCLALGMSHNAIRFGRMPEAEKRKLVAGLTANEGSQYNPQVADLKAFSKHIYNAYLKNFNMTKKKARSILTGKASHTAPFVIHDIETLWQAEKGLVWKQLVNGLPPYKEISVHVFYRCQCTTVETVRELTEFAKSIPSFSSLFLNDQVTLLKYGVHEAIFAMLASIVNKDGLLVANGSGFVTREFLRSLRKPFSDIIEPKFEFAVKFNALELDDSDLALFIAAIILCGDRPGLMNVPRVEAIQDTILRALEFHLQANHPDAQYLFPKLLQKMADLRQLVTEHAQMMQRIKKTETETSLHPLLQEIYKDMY
Peroxisome proliferator-activated receptor gamma (Homo sapiens), sequence (P37231 whole entry, looked up): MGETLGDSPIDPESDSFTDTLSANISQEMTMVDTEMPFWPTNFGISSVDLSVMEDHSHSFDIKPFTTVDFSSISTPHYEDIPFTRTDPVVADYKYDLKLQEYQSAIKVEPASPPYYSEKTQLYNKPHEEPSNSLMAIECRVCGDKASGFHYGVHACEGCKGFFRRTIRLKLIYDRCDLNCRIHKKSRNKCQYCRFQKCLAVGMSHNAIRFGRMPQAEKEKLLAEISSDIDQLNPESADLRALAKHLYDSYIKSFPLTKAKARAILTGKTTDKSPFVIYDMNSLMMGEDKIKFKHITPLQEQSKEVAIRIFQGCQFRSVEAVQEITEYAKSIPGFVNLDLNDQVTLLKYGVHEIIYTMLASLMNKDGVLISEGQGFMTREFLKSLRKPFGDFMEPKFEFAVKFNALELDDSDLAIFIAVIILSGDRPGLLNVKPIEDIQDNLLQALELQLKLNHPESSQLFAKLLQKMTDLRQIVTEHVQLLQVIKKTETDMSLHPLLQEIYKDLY
Bile acid receptor (Homo sapiens), sequence (Q96RI1 whole entry, looked up): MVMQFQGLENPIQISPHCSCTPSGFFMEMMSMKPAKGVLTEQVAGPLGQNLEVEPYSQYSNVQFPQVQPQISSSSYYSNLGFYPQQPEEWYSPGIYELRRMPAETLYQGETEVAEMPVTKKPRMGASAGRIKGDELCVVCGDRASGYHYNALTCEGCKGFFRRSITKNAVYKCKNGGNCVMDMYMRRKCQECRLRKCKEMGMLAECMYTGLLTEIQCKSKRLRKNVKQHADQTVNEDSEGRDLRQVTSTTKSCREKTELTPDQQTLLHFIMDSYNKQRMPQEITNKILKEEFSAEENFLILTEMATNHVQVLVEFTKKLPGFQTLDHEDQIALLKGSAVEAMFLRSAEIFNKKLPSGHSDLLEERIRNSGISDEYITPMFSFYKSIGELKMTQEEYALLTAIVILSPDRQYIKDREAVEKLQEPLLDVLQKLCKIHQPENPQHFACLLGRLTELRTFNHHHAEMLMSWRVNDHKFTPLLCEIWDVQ
Vitamin D3 receptor (Homo sapiens), sequence (P11473 whole entry, looked up): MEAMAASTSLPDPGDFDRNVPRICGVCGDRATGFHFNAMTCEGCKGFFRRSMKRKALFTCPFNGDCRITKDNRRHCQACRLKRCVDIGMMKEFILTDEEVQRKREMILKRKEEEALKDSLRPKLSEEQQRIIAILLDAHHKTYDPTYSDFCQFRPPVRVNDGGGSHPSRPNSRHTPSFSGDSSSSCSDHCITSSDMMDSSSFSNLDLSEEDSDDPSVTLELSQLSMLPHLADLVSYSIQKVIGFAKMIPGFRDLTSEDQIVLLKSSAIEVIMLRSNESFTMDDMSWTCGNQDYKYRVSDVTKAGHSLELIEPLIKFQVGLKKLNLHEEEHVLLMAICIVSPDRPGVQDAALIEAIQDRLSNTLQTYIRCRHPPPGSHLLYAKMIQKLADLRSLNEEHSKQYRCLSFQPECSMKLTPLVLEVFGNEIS

CN(C)CCCN
not listed: [18] | [19]
inactive: all other assays above

COc1ccc(Cl)cc1C(=O)NCCc1ccc(S(=O)(=O)NC(=O)NC2CCCCC2)cc1
not listed: [6] | [16] | [17] | [19]
inactive: all other assays above

C=C(C)C(=O)OCCOCCOCCOC(=O)C(=C)C
not listed: [5] | [6] | [12] | [14] | [18] | [19]
inactive: all other assays above

Nc1ccccc1[N+](=O)[O-]
not listed: [3] | [16] | [17] | [18]
inactive: all other assays above

CCCCC(CC)CO (stereo unspecified)
not listed: [3] | [18]
inactive: all other assays above

Cc1ccc(N(C)C)cc1
inactive and 68.6 µM (active): [2]
not listed: [3] | [7] | [9] | [14]
inactive: all other assays above

O=C(O)CCCC[C@@H]1SC[C@@H]2NC(=O)N[C@@H]21
not listed: [5] | [14]
inactive: all other assays above

CC(=O)c1ccccc1
not listed: [5] | [14] | [16] | [17] | [18]
inactive: all other assays above

CCN(CC)c1ccc(C(=O)c2ccccc2C(=O)O)c(O)c1
not listed: [4] | [12] | [14] | [17] | [18] | [19]
inactive: all other assays above

CCCCN(CCCC)CCCC
not listed: [4] | [5] | [7] | [19]
inactive: all other assays above

O=P(OC(CCl)CCl)(OC(CCl)CCl)OC(CCl)CCl
not listed: [5] | [14] | [19]
inactive: all other assays above

CC[C@H](C)C(=O)O[C@H]1C[C@@H](C)C=C2C=C[C@H](C)[C@H](CC[C@@H]3C[C@@H](O)CC(=O)O3)[C@H]21
62.5 µM (active) and inactive: [13] | [15]
inactive and 62 µM (active): [1]
inactive: [2] | [3] | [4] | [19] | [9] | [11] | [12] | [14] | [16]

COc1cc(Cc2cnc(N)nc2N)cc(OC)c1OC
not listed: [5] | [14]
inactive: all other assays above

O=S1(=O)CC=CC1
not listed: [3] | [7] | [14]
inactive: all other assays above

CCCCCCCCCCCCCCO
not listed: [3] | [7] | [12] | [14] | [18]
inactive: all other assays above

CCCCCCOCCO
not listed: [5] | [7] | [14] | [18]
inactive: all other assays above

C#CCN(C)Cc1ccccc1
not listed: [5] | [14] | [16] | [17]
inactive: all other assays above

CC(C)c1ccc(S(=O)(=O)O)cc1
not listed: [3] | [12] | [14] | [16] | [17] | [18]
inactive: all other assays above

CC(=O)CC(=O)Nc1ccccc1
not listed: [3] | [6]
inactive: all other assays above
